CYP2C9 activ – CYP2C9 (human) activation; recombinant CYP2C9, luciferin-H conversion, luminescence; active compounds read high; factor 1 = untreated enzyme, 0 = blocked; activation factor at 5 µM; AID 1024; P11712; actives 1.4% (n = 96,000);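 active = activation factor of 2 or more for CYP2C9 at a 5 µM dose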;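 note: 0 = sulfaphenazole-blocked wells and 1 = vehicle-only wells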
PostGolgi yeast – growth inhibition of a yeast mutant, post-Golgi transport screen. inhibition, % at 10 µM. post-Golgi transport phenotypic cell assay. actives 0.9% (n = 98,000). AID 739;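 note: yeast cells grown in 1536-well plates; yeast grown about 18 h at 30C before absorbance read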
PostGolgi ctrl – growth of the yeast control strain, post-Golgi counter-screen. efflux-deficient yeast background strain, growth absorbance A615, 16 h. inhibition, % at 10 µM. actives 5% (n = 98,000). AID 738
CYP2C19 act – increases human CYP2C19 enzyme activity; P33261; recombinant CYP2C19, luciferin-H EGE luminescence; active compounds read high; 0 = fully inhibited enzyme, 1 = untreated enzyme; activation factor at 5 µM; 96,000 tested, under 10 active;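 active = activation factor of at least 2 at 5 µM in the primary screen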;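 note: 0 = wells with 2.5 mM tranylcypromine and 1 = vehicle-only wells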
Target sequence (P33261 whole entry, looked up): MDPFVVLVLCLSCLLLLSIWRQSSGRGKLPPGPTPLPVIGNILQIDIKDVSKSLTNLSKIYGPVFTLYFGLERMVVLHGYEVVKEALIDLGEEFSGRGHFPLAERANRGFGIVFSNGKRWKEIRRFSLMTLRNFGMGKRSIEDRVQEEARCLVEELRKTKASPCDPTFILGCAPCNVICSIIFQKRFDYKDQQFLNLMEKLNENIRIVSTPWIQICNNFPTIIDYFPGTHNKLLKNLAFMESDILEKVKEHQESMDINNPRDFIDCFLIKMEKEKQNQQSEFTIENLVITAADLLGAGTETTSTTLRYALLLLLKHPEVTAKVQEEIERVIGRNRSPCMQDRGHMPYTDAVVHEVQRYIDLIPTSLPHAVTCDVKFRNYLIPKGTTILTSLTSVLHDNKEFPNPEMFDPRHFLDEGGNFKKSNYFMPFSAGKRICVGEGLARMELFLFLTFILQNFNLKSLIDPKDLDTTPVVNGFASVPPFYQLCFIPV
CYP2C9 inh – blocks human cytochrome P450 2C9; CYP2C9 Supersomes, luciferin-H conversion, luminescence; inhibition, % at 5 µM; actives 20% (n = 96,000); AID 777;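 active = blocking of liver enzyme CYP2C9 beyond about 50% at 5 µM, limit read from the data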
CYP2C19 inhib – blocks human cytochrome P450 2C19. inhibition, % at 5 µM. P33261. AID 778. CYP2C19 Supersomes, luciferin-H EGE luminescence, 30 min. actives 21% (n = 96,000);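 active = CYP2C19 inhibition above a set limit at 5 µM in the primary screen, cut at about 50% in these data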;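 note: plate controls were negative control wells for no effect and 2.5 mM tranylcypromine positive control for full effect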
* marks the source's active call; other numbers are inactive results; . = no result given. Most compounds without a hit are left out; they make up all but 32% or so of the library. Cut-off read from the data, not from the text of the source, unless noted: active = inhibition above about 30%; inactive = the rest.

SMILES | CYP2C9 activ | PostGolgi yeast | PostGolgi ctrl | CYP2C19 act | CYP2C9 inh | CYP2C19 inhib
Cc1ccc(N=c2oc3cc(O)ccc3cc2C(N)=O)cc1 | 0.3 | 30* | 58* | 0.9 | 66* | 13
O=C(CCCN1C(=O)c2ccccc2C1=O)NC1CCCCCC1 | 0.6 | 0 | 6 | 0.6 | 39 | 44
COc1ccccc1C1=NOC(Cn2c(=O)c3c(ncn3C)n(C)c2=O)C1 (stereo not given) | 1.5 | -10 | 14 | 0.7 | -48 | 26
COC(=O)c1ccc(NC(=O)c2ccccc2N(C)S(=O)(=O)c2ccccc2)cc1 | 0.9 | 10 | 0 | 0.9 | 15 | 6
COc1ccc(CNC(C)(C)C)cc1Cl | 1 | -18 | 23 | 1.1 | 0 | -6
Cc1cc(C(=O)N2CCN(Cc3ccc4c(c3)OCO4)CC2)cs1 | 0.4 | -5 | -1 | 0 | 59* | 96*
Cc1cc(C)n(CCc2nc(-c3ccco3)cs2)n1 | 1 | -1 | 0 | 0.7 | -1 | 32
CCc1sc(N(C(=O)Cc2ccccc2)c2ccc(F)cc2)nc1-c1ccccc1 | 0.5 | -7 | -2 | 0.1 | 51* | 86*
N#C/C(=C\c1ccc[nH]1)Sc1nc2ccccc2s1 | 0.2 | 11 | 16 | 0.1 | 77* | 92*
C=CCOC(=O)C1=C(C)NC(SCC(=O)Nc2ccccc2)=C(C#N)C1c1ccco1 (stereo not given) | 0.3 | 12 | 3 | 0.4 | 72* | 60*
O=C(c1cncc(Br)c1)N1CCc2ccccc2C1 | 0.6 | 0 | -5 | 0.1 | 41 | 86*
O=C(Cc1cccs1)N(Cc1cccs1)C1(C(=O)NC2CCCCC2)CCCCC1 | 1.2 | 1 | 31* | 1.1 | -19 | -6
CC(C)Cn1c(CCCNC(=O)c2ccc(F)cc2)nc2ccccc21 | 0.9 | 10 | -6 | 0.8 | 6 | 23
CCN(CCNC(=O)CCCn1nc(C)n2c(cc3sccc32)c1=O)c1ccccc1 | 1 | -8 | 10 | 0.6 | 0 | 45
COc1nc2ccccc2c(=O)n1OCC(C)C | 0.8 | 12 | -2 | 0.2 | 19 | 82*
CCOC(=O)NC(Nc1ccc(C)cn1)(C(F)(F)F)C(F)(F)F | 1 | 4 | 3 | 0.9 | -3 | 9
CCN(CC)CCN1C(=O)C(=O)/C(=C(/O)c2c(C)[nH]c(C(=O)OC)c2C)C1c1cccc(OC)c1 (stereo not given) | 1 | 1 | 9 | 1 | -2 | 4
CCCCCOc1ccc(NC(=O)CCCC(=O)O)cc1 | 1 | 15 | 1 | 1.1 | 1 | -6
CC(C)C(=O)Nc1nnc(CCN2CCOCC2)s1 | 1.2 | 1 | 7 | 1.2 | -15 | -17
Cc1cc(NS(=O)(=O)c2ccc(NC(=O)c3ccoc3C)cc2)nc(C)n1 | 0.8 | -10 | 11 | 0.9 | 24 | 5
CCOc1ccc(-c2nnc(SCc3nnc(-c4ccccc4)o3)n2-c2ccccc2F)cc1 | 0.9 | -24 | 0 | 1 | 6 | 4
O=C(N/N=C/c1cccs1)c1cc(-c2ccc3ccccc3c2)n[nH]1 | 0.7 | -3 | 59* | 0.9 | 30 | 5
Cc1nc(SCC(=O)NCCc2ccccc2)nc(C)c1C | 1.1 | -8 | 22 | 0.2 | -7 | 80*
COCCCNc1ncnc2nc[nH]c12 | 1 | -2 | 1 | 1.1 | -3 | -6
CCCC(C(=O)NCc1ccc(OC)cc1)N(Cc1ccco1)C(=O)c1snc(C(N)=O)c1N (stereo not given) | 0.5 | -8 | 19 | 0.4 | 49 | 60*
O=C(c1ccccc1)n1ccc(-c2cnc(-c3ccccc3)s2)n1 | 0.8 | -4 | -9 | 0.4 | 15 | 56*
COc1ccc(C(=O)NCC(=O)OCC(=O)N2CC(C)CC(C)C2)cc1 (stereo not given) | 0.3 | -19 | 1 | 1 | 66* | 4

Source: PubChem (several laboratories)
